Laboratory results taken from PubChem BioAssay (NCI).
This is part of a sample that, as a whole, favours compounds with a hit. Of some 83,000 tested, about 20% had one in any assay.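 Method: cells in 96-well plates; compound added at one concentration; 48 h incubation; percent growth measured; values under 10 scored active.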 A number with no mark means an inactive call. Active and inactive are the calls of the source.

system: UACC-257 melanoma; assay: NCI-60 one-dose screen, 48 h (100 = growth as untreated, 0 = no growth, -100 = all killed); settings: 10 µM unless noted

| Compound | growth |
| --- | --- |
| COc1cccc(/C=C2\Oc3cc(OCCN4CCCC4)ccc3C2=O)c1 | 111% |
| COc1ccc(-c2nc3ccc(-c4nc5ccc(N6CCN(c7ccncc7)CC6)cc5[nH]4)cc3[nH]2)cc1OC | 11.6% |
| Cc1ccc(C2=NN3C(C2)c2cc(Br)ccc2OC32CCN(Cc3ccccc3)CC2)o1 (centres undefined) | 101% |
| COc1cc2c(cc1-c1c(C)noc1C)ncc1nc(-c3ccccn3)n([C@H](C)COC(F)F)c12 | 44.4% |
| Cc1oc(-c2ccc(Cl)cc2Cl)cc1C(=O)Nc1nccs1 | 114% |
| COc1ccc2c(c1)c(-c1nonc1-c1cn(C)c3ccccc13)cn2C | 66.5% |
| COC(=O)c1ccc(NC(=O)c2ccc(-c3cccc([N+](=O)[O-])c3)o2)cc1 | 102% |
| COc1cccc(C2=NN3C(C2)c2cc(Br)cc(OC)c2OC32CCN(Cc3ccccc3)CC2)c1 (centres undefined) | 104% |
| O=C1c2cc3c(cc2-c2c1c1cc(F)c(F)cc1c(=O)n2CCCn1ccnc1)OCO3 | -28.9% (active) |
| Cc1ccc2c(C(C[N+](=O)[O-])c3ccccc3F)c(-c3ccccc3)[nH]c2c1 (centres undefined) | 46.9% |
| Cc1ccccc1COc1ccc(-c2onc(C)c2-c2ccc(Cl)cc2)cc1 | 70.9% |
| COC[C@H](C)n1c(C2CCOCC2)nc2cnc3cc(-c4c(C)noc4C)c(OC)cc3c21 | 38.3% |
| C#CCOc1ccc2ncnc(NCc3cccc(NC(=O)CCl)c3)c2c1 | 63.8% [8.25 µM] |
| COc1cc(-c2nn(C)nc2-c2cc3ccccc3s2)cc(OC)c1OC | 54.7% |
| O=C1NC(=S)N[C@H]1CC(=O)n1cnc2ccccc21 | 116% |
| O=S(=O)(Nc1ccc(I)cc1F)c1ccc(-c2cnc(C3CC3)o2)cc1 | 63.1% |
| CC[C@@H](C(=O)[C@@H](C)[C@@H](O)[C@H](C)[C@@H]1O[C@@H]([C@@H](CC)C(=O)O)CC[C@@H]1C)[C@H]1OC2(C=C[C@@H](O)[C@]3(CC[C@@](C)([C@H]4CC[C@](O)(CC)[C@H](C)O4)O3)O2)[C@H](C)C[C@@H]1C (some centres undefined) | 7.26% (active) |
| CCOC(=O)c1csc(NC(=O)COc2cccc(/C=C3\CSc4ccccc4C3=O)c2)n1 | 84.5% |
| CN1CCN(c2ccc3nc(-c4ccc(OCCCCN5CCN(CCCCN6C(=O)c7cccc8cccc(c78)C6=O)CC5)cc4)[nH]c3c2)CC1 | 59.8% |
| Cc1ncc(C(=O)Nc2ccc(CN3CCN(C)CC3)c(C(F)(F)F)c2)cc1C#Cc1cnc2cccnn12 | -2.41% (active) |

| Compound | growth |
| --- | --- |
| Cc1nc2c3c(-c4ccccc4)c(-c4ccccc4)oc3ncn2n1 | 106% |
| O=C(N/N=C/c1ccccc1O)c1ccccc1Nc1ccnc(C(F)(F)F)c1 | -0.662% (active) |
| COC(=O)[C@]12CCC(C)(C)C[C@H]1[C@H]1C(=O)C[C@@H]3[C@@]4(C)c5c([nH]c6ccccc6c5=O)C(C)(C)[C@@H]4CC[C@@]3(C)[C@]1(C)CC2 | 57.4% |
| COc1ccc(-c2n[nH]nc2-c2csc3ccccc23)cc1OC | 40.1% |
| O=C1c2ccccc2C(=O)c2c(N=Nc3[nH]c(=S)[nH]c3O)cccc21 | 56.9% |
| Cn1c(NCCc2ccc(O)c(O)c2)nc2c1c(=O)n(Cc1ccc(Br)cc1)c(=O)n2C | 88.5% |
| Cc1ccc(/C=C2\SC(=S)N(CC(=O)NCCCN3CCOCC3)C2=O)cc1 | 101% |
| Cc1ccc(C2Oc3ccccc3C3CC(c4cccs4)=NN32)cc1 (centres undefined) | 98.6% |
| C=CC(=O)Nc1cccc(-c2nc(SC)nc(NCCc3ccc(OC)c(OC)c3)c2C#N)c1 | 29.7% |
| Cc1nc(/N=C(\N)NC(=O)Nc2cccc([N+](=O)[O-])c2)sc1C | 88.5% |
| COc1ccc(-n2nc(C)c3c(Nc4ccc(NC(=O)Nc5ccc(Cl)c(C(F)(F)F)c5)cc4)ncnc32)cc1 | -16.6% (active) |
| O=C(/C=C/c1cccc([N+](=O)[O-])c1)c1ccc(O)c(CN2CCN(c3cc4c(cc3F)c(=O)c(C(=O)O)cn4C3CC3)CC2)c1 | 63.1% |
| CCC([N+](=O)[O-])S(=O)(=O)c1ccc(C)cc1 (centres undefined) | 102% |
| Cc1cn2c(/C=C3/C(=O)Nc4c3ccc3ccccc43)c(C(F)(F)F)nc2s1 | 54.4% |
| O=C1c2cc3c(cc2-c2c1c1ccc(F)cc1c(=O)n2C[C@H](O)[C@@H](O)[C@H](O)CO)OCO3 | -44.3% (active) |
| O=C(Nc1cccc2[nH]c(C(F)(F)F)nc12)c1ccc(-n2cnnn2)cc1 | 107% |
| Fc1ccc(CNc2cccc3[nH]c(C(F)(F)F)nc23)cc1 | 101% |
| O=C1c2cc3c(cc2-c2c1c1ccc(F)cc1c(=O)n2CCCNCCO)OCO3 | -28% (active) |
| N#CN1CC[C@H](C(=O)Nc2cc3cc(C(N)=O)ccc3cn2)C1 | -27.9% (active) |
